Source: PubChem BioAssay
The list is not random: actives were taken first. Their share in the collection is about 3.8%.
HepG2 viability – kills HepG2 cells in TGF-b inhibitor counter-screen | HepG2 CAGA-GFP viability, ATP luminescence, 18 h | AID 588856 | 410,000 tested, 0.76% active | Potency, µM (titrated, usually from 46.1 µM), without a hit: at the highest dose activity change, negative = cytotoxicity, hits mostly cytotoxic
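CellTiter-Glo luminescence gave cytotoxicity after 18 hours at 37 degrees C. The cells were HepG2 CAGA-GFP in 1% FBS DMEM, stimulated with 500 pg/mL TGF-beta after compound addition. %Activity was normalised to no-cell wells (complete cell-killing) and DMSO (no toxicity), and curves were fitted and classified.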
Nrf2 block – blocks Nrf2 signaling; A549 ARE-Fluc reporter, luciferase luminescence, 18-24 h; Potency, µM (series often up to 46 µM), for the others: at the highest dose activity change, negative = inhibition, actives largely listed as inhibitors; 360,000 tested, 2.1% active; further: on the % scale 0 is the no-effect control and ±100 the full control effect; nearly all actives have a fitted effect of over 60% in size
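Reporter: ARE-Fluc in A549. Exposure: 18-24 h, 37 °C, 5% CO2, 5% FBS OPTI-MEM. Readouts: fluorescent cytotoxicity (CellTiter-Fluor), then luminescent Nrf2 signal after BugLite.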
A549 viability – counter-screen for Nrf2 inhibitors: cytotoxicity in A549 cells; A549 ARE-Fluc cells, CellTiter-Fluor viability, 18-24 h; Potency, µM (highest dose often 46 µM), for the others: top-dose activity change, negative = cytotoxicity, actives largely listed as inhibitors; 390,000 tested, 0.16% active; AID 504648; further: on the % scale 0 is the no-effect control and ±100 the full control effect
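A549 ARE_Fluc cells in 5% FBS OPTI-MEM were exposed to compounds in concentration-response for 18-24 h at 37 deg C. Viability was read by CellTiter-Fluor fluorescence (Ex 405/Em 525) after 30 min, before the luciferase read.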
S2 tox – reduces viability in counter-screen for ATXN expression inhibitors | 400,000 tested, 0.49% active | Potency, µM (doses to about 56.7 µM), hits mostly cytotoxic | S2 cells (HEK-293 line with an ATXN2-luciferase reporter) viability, CellTiter-Fluor protease fluorescence, 24 h | AID 651635; further: nearly all actives have a fitted effect of over 40% in size
ATXN2 expr inh – reduces ATXN2 reporter expression in HEK-293 cells; HEK-293 ATXN2-luciferase reporter, luminescence, 24 h; 360,000 tested, 0.72% active; Potency, µM (titrated, usually from 57 µM), for inactives: at the top dose activity change, negative = inhibition, most hits filed as inhibitors; AID 1745845; further: on the % scale 0 is the no-effect control and ±100 the full control effect; nearly all actives have a fitted effect of over 55% in size
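ATXN2-luciferase reporter cells (luciferase flanked by upstream and downstream ATXN2 gene portions) were treated 24 h at 37 °C with compounds at up to 57 uM. SteadyGlo luminescence gave expression; GF-AFC fluorescence gave viability.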
TGFb inhibitor – inhibitors of TGF-b signaling | HepG2 CAGA-GFP TGF-b/SMAD3 reporter, GFP fluorescence, 18 h; TGF-beta stimulated, 500 pg/mL final | Potency, µM (series often up to 46.1 µM), inactives show at the top dose activity, negative = inhibition, most hits filed as inhibitors | 410,000 tested, 1.2% active | AID 588855; further: on the % scale 0 is the no-effect control and ±100 the full control effect; nearly all actives have a fitted effect of over 65% in size
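GFP signal (ex488/em500-530) from TGF-beta-stimulated HEPG2 CAGA-GFP cells, 500 pg/mL final, 18 h at 37 degrees C in DMEM plus 1% FBS, normalized to unstimulated and DMSO-stimulated controls.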
* = called active by the depositor; i = inactive; ? = inconclusive; · = not tested or not shown. The call rests on the fitted dose curve; in most records, active means well fitted curve in the direction sought with a large enough effect; inconclusive means small, poorly fitted or top-dose-only effect, or another doubt; inactive means no such curve, though single readings can be large; an effect the other way counts as inactive or inconclusive. Potency means the concentration at half of the fitted maximal effect.

SMILES	HepG2 viability	Nrf2 block	A549 viability	S2 tox	ATXN2 expr inh	TGFb inhibitor
CCOC(=O)c1ccc(N2C(=O)c3n[nH]c(-c4ccco4)c3C2c2ccccc2OC)cc1 (centres undefined)	5.01µM*	25.9µM*	-21.0%	?	?	?
OC(Cc1ccnc2ccccc12)C(Cl)(Cl)Cl (centres undefined)	-1.6%	18.4µM*	-15.2%	i	-27.0%	9.1%
COc1cccc2cc(C(=O)N3CC(C)OC(C)C3)c(=O)oc12 (centres undefined)	-25.9%	1.8%	15.5%	i	-18.8%	?
COc1ccc(S(=O)(=O)NCCc2nnc3ccc(SCC(=O)Nc4ccc(C(F)(F)F)cc4)nn23)cc1	-4.3%	-3.1%	1.5%	·	·	-12.3%
Cc1c(Cl)cccc1-n1nnc(-c2nc(-c3ccc4c(c3)OCO4)no2)c1C	-3.0%	?	-9.8%	·	·	·
CC(=O)OCC1=C(C(=O)O)N2C(=O)C(NC(=O)c3ccc(F)cc3)C2SC1 (centres undefined)	4.0%	11.7%	-7.4%	14.1µM*	·	-5.3%
N#CCCN1CCN(C2=NC(=O)/C(=C\c3cccs3)S2)CC1	-3.7%	4.3%	-0.9%	i	-1.0%	-2.5%
CCOc1ccccc1CNC(=O)CCC(=O)N1Cc2ccccc2Oc2ncccc21	-2.0%	-8.3%	-0.8%	i	-11.7%	-7.8%
CC(=O)Nc1cc(-c2cccc(C(=O)NCCN(C)C)c2)cn2c(-c3cccc(C(F)(F)F)c3)cnc12	12.6µM*	·	·	31.6µM*	-2.6%	?
O=C(/C=C/c1cccc([N+](=O)[O-])c1)OCC(=O)N1CCCCC1	-13.3%	·	·	i	·	4.7%
COC(=O)CCCCCn1c(-c2ccccc2)cn2c3c(=O)n(C)c(=O)n(C)c3nc12	-38.0%	4.5%	-7.3%	i	3.3%	-22.2%
CSc1nc(-c2ccc(C)cc2)[nH]c1S(=O)(=O)c1ccccc1	-18.6%	18.4µM*	-10.5%	i	-4.8%	-12.3%
COc1ccc(OCCN2CCN(C(=O)c3ccc(OC)c(OC)c3)CC2)cc1	-46.1%	23.1µM*	-18.8%	i	-31.1%	-1.5%
COC(=O)N/N=C/c1cn(Cc2c(Cl)cccc2Cl)c2ccccc12	-14.7%	-2.3%	-6.9%	i	-8.6%	?
COc1ccccc1-c1cc(C(F)(F)F)nc(S(=O)(=O)CCCC(=O)NC(C)C)n1	-22.3%	?	?	31.6µM*	?	?
O=C(Nc1ccc2nc(-c3ccc(Br)o3)[nH]c2c1)c1cccs1	-39.1%	18.4µM*	?	?	-6.1%	4.5%
CCOC(=O)/C(C#N)=C\c1cccnc1	-23.4%	?	-6.0%	i	-8.1%	13.7%
Cc1c(Br)c([N+](=O)[O-])nn1CC(=O)N(C)Cc1ccccc1	17.0%	2.3%	1.2%	?	·	-0.6%
Cc1cc2c(s1)c(/C=N/O)c(C(=O)NCc1ccccc1F)n2C	·	2.9%	13.7%	·	·	·
CCC(/C=C1\Sc2ccc(OC)cc2N1CCO)=C\c1sc2ccc(OC)cc2[n+]1CCO	-1.3%	?	20.6µM*	·	?	0.0%
COc1ccc(OC)c(NC(=O)C2CCCN(S(=O)(=O)c3cccc4nsnc34)C2)c1 (centres undefined)	12.6µM*	-5.9%	0.5%	i	-8.3%	-8.7%
O=C(COc1ccccc1F)Nc1ccc2nc(SCC(=O)N3CCOCC3)sc2c1	-24.2%	18.4µM*	-13.4%	·	·	-18.0%
Cc1ccc(NC(=S)NC2CCSc3ccccc32)cc1C (centres undefined)	-10.8%	23.1µM*	-21.6%	i	-29.7%	15.8µM*
CC1(COc2ccc3c(c2)ncn3-c2ccc3cccc(N4CCC(N)CC4)c3n2)COC1	·	·	·	·	12.2µM*	·
COc1ccc(CNC(=O)c2cccc3c(-c4cccc(C(N)=O)c4)coc23)cc1OC	-30.6%	·	·	17.8µM*	31.6µM*	-8.5%
SMILES	HepG2 viability	Nrf2 block	A549 viability	S2 tox	ATXN2 expr inh	TGFb inhibitor
CCc1ccccc1NC(=O)C1CCCN(S(=O)(=O)c2ccc3[nH]c(=O)ccc3c2)C1 (centres undefined)	-32.5%	-6.2%	2.3%	·	·	?
Cc1ccc(NC(=S)NCCSc2ccc(Cl)cc2)cc1	-12.1%	?	-19.4%	i	-21.1%	?
COc1cc(C(=O)O)ccc1OCc1ccncc1	1.8%	2.0%	1.5%	i	·	8.2%
COc1ccc2cc3cc(C(=O)NCCN4CCN(c5ccccc5F)CC4)oc3nc2c1	-6.6%	18.4µM*	?	?	?	-8.1%
CCOC(=O)c1sc2nc(C)nc(NCc3ccc(F)cc3)c2c1C	-0.8%	?	0.2%	i	?	?
COc1cc(C(=O)NC(=S)NNC(=O)c2cnccn2)cc(OC)c1OC	-4.3%	4.61µM*	-15.7%	i	?	-4.0%
O=S(=O)(Nc1nc2ccccc2nc1Nc1cccc(S(=O)(=O)N2CCCCC2)c1)c1ccccc1	-40.1%	11.6µM*	?	?	?	71.0%
Cc1nc2c(-c3ccccc3)c(C)[nH]n2c(=O)c1Cc1ccccc1	-36.2%	?	-17.6%	i	-17.3%	?
COCc1[nH][nH]c(=O)c1/C=N/N1CCOCC1	-18.2%	9.7%	1.3%	i	0.0%	0.8%
O=C(NNC(=O)c1cc(Br)c(Br)s1)c1ccncc1	3.8%	-15.6%	-2.6%	i	3.1%	-1.6%
COc1ccc(C(=O)NC(C)c2cnn(-c3ccccn3)c2C)o1 (centres undefined)	8.6%	1.9%	1.6%	?	32.3%	-2.6%
COc1cccc(C2C=C(c3ccc(OC)cc3OC)Nc3nnnn32)c1 (centres undefined)	-10.0%	18.4µM*	?	·	?	-5.6%
CCCCN(CC)CCCNC(=O)Cn1nc(CC)n2c(cc3sccc32)c1=O	-12.2%	9.0%	6.7%	·	·	-0.6%
COc1ccc(CCNC(=S)N2CCC(C(=O)c3ccc(F)cc3)CC2)cc1OC	-35.8%	16.4µM*	0.6%	i	·	11.2µM*
O=C1C=CC(=O)N1CCNc1ncc(C(F)(F)F)cc1Cl	11.2µM*	-12.4%	-3.9%	·	25.1µM*	12.6µM*
COC(=O)c1ccc(NC(=O)c2ccc3nccnc3c2)cc1	-10.8%	14.4%	0.8%	i	-0.4%	-13.5%
COC(=O)c1ccc(OC)c(CSc2nnc(COc3ccc(OC)cc3)o2)c1	-23.2%	13µM*	·	i	-1.4%	0.8%
CC(=O)Nc1cccc(/C(C)=N/Nc2ccc(S(=O)(=O)Nc3ccccc3C(=O)O)cc2[N+](=O)[O-])c1	1.1%	1.3%	-16.2%	i	-10.5%	?
